High-throughput results from PubChem.
TGFb inhibitor – qHTS for Inhibitors of TGF-b | HepG2 CAGA-GFP TGF-b/SMAD3 reporter, GFP fluorescence, 18 h; TGF-beta stimulated, 500 pg/mL final | Potency, µM (titrated, usually from 46.1 µM), inactives show at the highest dose activity, negative = inhibition, actives largely listed as inhibitors | actives 1.2% (n = 410,000) | AID 588855, 2011; also: potency is read from the fitted curve at half-maximal effect; % is scaled to controls: 0 for no effect and ±100 for the full control effect; nearly all actives have a fitted effect of over 65% in size
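Read-out: total well GFP (ex488/em500-530) summed from mean per-cell fluorescence. Cells: HEPG2 CAGA-GFP, 1% FBS DMEM, 18 h at 37 degrees C with 500 pg/mL final TGF-beta. Unstimulated wells served as the full-inhibition control; stimulated DMSO wells = 0%.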
TDP1 cell noCPT – qHTS for Inhibitors of human tyrosyl-DNA phosphodiesterase 1 (TDP1): qHTS in cells in absence of CPT; Potency, µM (doses to about 46.2 µM), inactives show at the top dose activity change, negative = growth inhibition, usual class: inhibitors; DT40 Tdp1-/- hTDP1 cells, no CPT, ATP luminescence, 48 h; actives 15% (n = 420,000); also: potency is read from the fitted curve at half-maximal effect; % is scaled to controls: 0 for no effect and ±100 for the full control effect; nearly all actives have a fitted effect of over 55% in size
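Compound effects on proliferation are scored in DT40 Tdp1-/-;hTDP1 cells in the absence of CPT. ATP levels (CellTiter-Glo luminescence) are recorded after a ≥48 hr, 37 °C incubation.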
IL-1B inflam inh – qHTS for Inhibitors of Inflammasome Signaling: IL-1-beta AlphaLISA Primary Screen. THP-1 LPS/ATP IL-1B secretion, AlphaLISA, 16 h; stronger effect = lower value. activity change, % at 57.5 µM. actives 4.7% (n = 360,000); in the data active = activity change below about -50%; inconclusive = mostly about -30% to -49%; also: % is scaled to controls: 0 for no effect and ±100 for the full control effect
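Secreted IL-1B measured by AlphaLISA bead assay after 16 h compound exposure of THP-1 cells; compounds (final up to 57.5 uM) added 1 h before LPS (250 ng/mL) and ATP (1.25 mM) stimulation; lower signal means less secretion.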
HepG2 viability – qHTS for Inhibitors of TGF-b: Cytotox Counterscreen; actives 0.76% (n = 410,000); HepG2 CAGA-GFP viability, ATP luminescence, 18 h; Potency, µM (top dose mostly 46.1 µM), without a hit: at the highest dose activity change, negative = cytotoxicity, usual class: cytotoxic; also: potency is read from the fitted curve at half-maximal effect
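HepG2 CAGA-GFP cells (1000/well, DMEM with 1% FBS) received compound, then TGF-beta at 500 pg/mL final, and were incubated 18 hours at 37 degrees C. Viability was read by CellTiter-Glo luminescence. Media-only wells were set as complete cell-killing and DMSO as no toxicity.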
TDP1 block – qHTS Assay for Inhibitors of Tyrosyl-DNA Phosphodiesterase (TDP1); Tyrosyl-DNA phosphodiesterase 1 (Homo sapiens), Q9NUW8; recombinant TDP1, AlphaScreen DNA substrate cleavage; Potency, µM (titrated, usually from 130 µM), for inactives: at the highest dose activity change, negative = inhibition, hits mostly inhibitors; actives 0.28% (n = 350,000); also: potency is read from the fitted curve at half-maximal effect; % is scaled to controls: 0 for no effect and ±100 for the full control effect; nearly all actives have a fitted effect of over 40% in size
Target sequence (Q9NUW8 whole entry, looked up): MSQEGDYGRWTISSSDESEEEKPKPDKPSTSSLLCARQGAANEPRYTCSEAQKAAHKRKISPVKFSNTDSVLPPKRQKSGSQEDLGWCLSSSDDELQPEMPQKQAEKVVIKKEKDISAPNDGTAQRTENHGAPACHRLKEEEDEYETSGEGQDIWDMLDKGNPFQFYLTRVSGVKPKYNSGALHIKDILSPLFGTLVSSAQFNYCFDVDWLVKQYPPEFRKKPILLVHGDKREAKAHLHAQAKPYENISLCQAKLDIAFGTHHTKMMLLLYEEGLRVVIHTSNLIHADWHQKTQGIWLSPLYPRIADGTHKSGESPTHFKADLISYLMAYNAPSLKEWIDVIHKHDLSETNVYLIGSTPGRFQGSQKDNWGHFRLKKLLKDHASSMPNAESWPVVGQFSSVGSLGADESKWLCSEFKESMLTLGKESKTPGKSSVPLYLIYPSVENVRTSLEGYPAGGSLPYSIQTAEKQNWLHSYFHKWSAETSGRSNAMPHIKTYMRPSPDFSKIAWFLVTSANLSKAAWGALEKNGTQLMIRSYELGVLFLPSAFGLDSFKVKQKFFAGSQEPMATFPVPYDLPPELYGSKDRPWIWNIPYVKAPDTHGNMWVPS
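Here, a 5' biotin and 3' phosphotyrosine-FITC DNA oligonucleotide reports Tdp1 activity: intact substrate bridges AlphaScreen beads, while cleavage leaves a 3' phosphate and drops signal. All incubations at room temperature.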
DT40 TDP1 CPT – qHTS for Inhibitors of human tyrosyl-DNA phosphodiesterase 1 (TDP1): qHTS in cells in presence of CPT | chicken DT40 Tdp1-/-;hTDP1 cells + 20 nM CPT, ATP luminescence, 48 h | actives 12% (n = 420,000) | AID 686979, 2013 | Potency, µM (series often up to 46.2 µM), inactives show at the highest dose activity change, negative = growth inhibition, most hits filed as inhibitors; also: potency is read from the fitted curve at half-maximal effect; % is scaled to controls: 0 for no effect and ±100 for the full control effect; nearly all actives have a fitted effect of over 55% in size
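Chicken DT40 Tdp1-/- cells complemented with human TDP1, 400 cells/well, exposed to compounds plus 20 nM camptothecin for at least 48 h at 37 C; viability read as ATP content by CellTiter-Glo luminescence.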
Starred values were filed as active, the others as inactive; ? = inconclusive; . = no result shown; [ ] = another dose, or the depositor's remark. Compounds with a hit are over-represented: about 19% of the library has one in this group of screens. Unless noted, calls follow the shape of the dose curve; as a rule, active = well fitted curve in the direction sought with a large enough effect; inconclusive = small, poorly fitted or top-dose-only effect, or another doubt; inactive = no such curve, though single readings can be large; an effect the other way counts as inactive or inconclusive.

SMILES | TGFb inhibitor | TDP1 cell noCPT | IL-1B inflam inh | HepG2 viability | TDP1 block | DT40 TDP1 CPT
COc1cc2oc(=O)cc(-c3ccc(-c4ccc(N(C)C)cc4)cc3)c2c(OC)c1OC | 7.0% | ? | 12.9 | -26.0% | 3.2%[56.1 µM] | ?
C[C@@]12C(=O)N(c3ccccc3)C(=O)N1[C@@H]1c3ccccc3OC[C@@H]1[C@H]2c1ccccc1 | -0.8% | ? | -5.9 | -16.0% | -0.1% | 16.4µM*
C[C@H](/C=C/[C@H](C)C(C)(C)O)[C@H]1CC[C@H]2/C(=C/C=C3C[C@@H](O)C[C@H](O)C3)CCC[C@]12C | . | -14.5% | . | . | . | -26.8%
COc1ccc(-n2ncc3c(N4CCN(c5cccc(C)c5)C(C)C4)ncnc32)cc1 (centres undefined) | ? | 10.3µM* | . | -1.3% | 5.4% | 2.91µM*
Cc1ccc(-c2c3c(=O)n(C)c(=O)n(C)c3cn2-c2cc(C)ccc2O)cc1 | ? | ? | . | -48.2% | -3.7% | ?
Cc1cc(C(=O)CSc2nnnn2-c2ccccc2)c(C)n1-c1ccc2c(c1)OCO2 | ? | 13µM* | 9.2 | -19.3% | -5.3% | 23.1µM*
Cn1ccc2cc(S(=O)(=O)N3CCN(C(=O)Nc4ccccc4F)CC3)ccc21 | 1.6% | . | . | -0.3% | 5.3% | .
CS(=O)(=O)N1CCc2cc(-c3csc(NC(=O)Cc4cccs4)n3)ccc21 | ? | 8.2µM* | -65.4* | -35.3% | 4.5% | 13µM*
CCc1ccc(NC(=O)CSc2nnc(-c3ccccc3)n2C)cc1 | 12.5% | -1.7% | . | 7.9% | . | 15.8µM*
CCOc1nc2cccc(C(=O)OC(C)OC(=O)OC3CCCCC3)c2n1Cc1ccc(-c2ccccc2-c2nn[nH]n2)cc1 (centres undefined) | . | 23.1µM* | . | . | -5.3% | ?
CC(=O)Nc1ccc(C=NNc2ccc([N+](=O)[O-])cn2)cc1 | 0.1% | -25.1% | 9.4 | -5.4% | . | 23.1µM*
CCc1ccc(-c2cn3c(n2)sc2cc(C(=O)NC4CCCCCC4)ccc23)cc1 | -15.2% | 10.3µM* | . | -3.8% | 2.6% | 11.6µM*
N#CC(=Cc1ccncc1)c1ccccc1 | -23.7% | -27.7% | -74.2* | -27.7% | . | 1.6%
O=C(c1ccc(-c2nc3ccccc3s2)s1)N1CCOCC1 | 3.9% | ? | -20.8 | -51.4% | 2.3% | ?
Nc1nc2c([nH]c(=O)n2C2OC(CO)C(O)C2O)c(=O)[nH]1 (centres undefined) | . | -0.5% | . | . | 2.7% | 7.9%
COc1ccc2cc(C(=O)NCc3ccccc3)c(=Nc3ccc(C(=O)O)cc3)oc2c1 | -3.8% | 13µM* | 9.3 | 10.4% | 0.0% | ?
CN1CCN(C(=O)c2cc3ccccc3oc2=O)CC1 | -2.1% | -0.7% | 28.6 | 5.6% | 5.1% | 4.3%
CN(CCc1ccccc1)C(=O)CCc1nnc(Cc2ccc3c(c2)OCO3)o1 | 1.9% | 6.0% | 10.8 | -16.8% | 2.0% | 2.3%
CCOCCNC(=O)c1ccccc1C(=O)NCCOCC | 20.8% | 0.2% | -6.6 | 18.2% | 1.1% | -0.6%
CCCc1cc(=O)[nH]c(Nc2cc(C)ccc2OC)n1 | -12.8% | -26.3% | . | -0.7% | 4.9% | -10.8%
C=CCN1C(=O)CSc2ccc(C(=O)NC3CCCCC3)cc21 | 3.3% | ? | -8.8 | 1.6% | 0.8% | ?
COc1cc2oc(=O)cc(-c3ccc(-c4ccc(F)c(Cl)c4)cc3)c2c(OC)c1OC | ? | 14.6µM* | 23.9 | -4.8% | -2.6%[56.1 µM] | 18.4µM*
COc1ccc2c(c1)c1c(c(=O)n(Cc3ccccc3)c(=O)n1CC(=O)NCc1ccccc1Cl)n2C | -5.5% | 0.2% | . | -17.8% | 2.9% | 5.9%
COCCNCC(O)CON=C1c2ccccc2-c2ccccc21 (centres undefined) | -2.3% | ? | -76.6* | 0.3% | 6.0% | ?
Cc1ccc2c(c1)c1c(c(=O)n(-c3ccccc3)c(=O)n1CC(=O)c1ccc(F)cc1)n2C | -5.1% | 3.6% | . | -2.4% | 5.6% | 1.5%
SMILES | TGFb inhibitor | TDP1 cell noCPT | IL-1B inflam inh | HepG2 viability | TDP1 block | DT40 TDP1 CPT
CC(=O)NCCn1c(C)cc2ccccc21 | 1.2% | ? | 3.9 | 7.6% | -3.1% | -23.4%
CC(C)c1cc(C(=O)N2CCCC(CCC(=O)NCc3ccccc3F)C2)n(C)n1 (centres undefined) | -20.0% | 13µM* | 21.7 | -10.8% | 0.0% | ?
COC(=O)N[C@@H]1C[C@H]2[C@@H]3CC[C@H]4C[C@@H](OC)CC[C@]4(C)[C@H]3CC[C@@]12C | -17.9% | 14.6µM* | 41.4 | -43.3% | 0.5% | 13µM*
CC(CCc1ccccc1)NC(=O)C1CCCN(C(=O)c2cc3sccc3n2C)C1 (centres undefined) | ? | 14.6µM* | -12.4 | -34.3% | 0.7% | 18.4µM*
COCCCn1c(=O)c2sccc2n2c(CCCC(=O)Nc3ccc(F)c(F)c3)nnc12 | -8.2% | ? | . | -6.1% | 5.9% | ?
Oc1cccc(/C=N/Nc2cc(N3CCCC3)nc(N3CCCC3)n2)c1 | ? | ? | -102.1* | -30.5% | 8.2% | ?
Cc1cccc(NC(=S)NC(=O)c2cc(-c3ccccc3)nc3ccccc23)c1 | -5.6% | ? | 15.3 | -14.3% | 6.7% | 20µM*
Cc1c(NC(=O)C(C)OC(=O)c2ncc(Cl)c(Cl)c2Cl)c(=O)n(-c2ccccc2)n1C (centres undefined) | ? | 4.5% | -72.4* | 3.6% | 0.2% | -4.2%
COc1ccc(C2=C(N3CCN(c4cccc(C)c4)C(C)C3)c3ccccc3C2=O)cc1 (centres undefined) | -9.3% | 25.9µM* | . | -19.8% | 12.5% | 20.6µM*
Cc1ccc(C)c(CN2C(=O)CSc3ccc(C(=O)NCC(C)CN4CCC(C)CC4)cc32)c1 (centres undefined) | -27.8% | ? | 0.8 | -26.8% | . | 14.6µM*
CCN(CC)CCNC(=O)C(=O)Nc1ccc2c(c1)N(S(=O)(=O)c1cccs1)CCC2 | 13.4% | 16.4µM* | -21.9 | -10.3% | . | 14.6µM*
CCC(=O)N1CCc2cc(Br)cc(S(=O)(=O)CCC(=O)NCCc3ccc(Cl)cc3)c21 | -17.8% | ? | . | -25.4% | 5.9% | -26.6%
COc1ccc(OC)c(Nc2ncc3c(n2)CCN(Cc2cc(OC)c(OC)c(OC)c2)C3)c1 | 0.6% | 7.31µM* | . | -3.5% | 6.2% | 5.8µM*
